The source made the active and inactive calls. No rule for the calls is given here.

The target of the experiment is Pantothenate synthetase (Mycobacterium tuberculosis (strain ATCC 25618 / H37Rv)) (UniProt P9WIL5). In words: Coupled enzyme confirmation of inhibitors against recombinant Mtb PanC (AID 375).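 Also: 0% = full reaction with vehicle and 100% = no enzyme background.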 To be noted: coupled enzyme assay; at 10 µM, stronger effect = higher value.
Chain of Pantothenate synthetase (Mycobacterium tuberculosis (strain ATCC 25618 / H37Rv)) (P9WIL5 whole entry, looked up): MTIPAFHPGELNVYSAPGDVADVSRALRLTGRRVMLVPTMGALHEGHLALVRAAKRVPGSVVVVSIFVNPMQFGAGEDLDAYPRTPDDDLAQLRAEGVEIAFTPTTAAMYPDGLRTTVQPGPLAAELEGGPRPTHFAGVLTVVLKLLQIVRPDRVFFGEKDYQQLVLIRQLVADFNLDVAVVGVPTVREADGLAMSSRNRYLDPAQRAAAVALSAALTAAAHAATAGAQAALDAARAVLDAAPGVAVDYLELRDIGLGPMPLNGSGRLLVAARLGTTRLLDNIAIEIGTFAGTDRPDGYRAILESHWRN
As for `CCC(NS(=O)(=O)c1ccc(C)cc1)C(=O)N1CCC2(O)CCCCC2C1` (stereo not drawn), the inhibition is 6% (inactive).

Consider `COC(=O)CCC(=O)Nc1cccc(Cl)c1`, for which the inhibition was 0% (inactive).

As for `CCOc1nc(SCCOc2ccccc2)nc(N(C)C)n1`, the inhibition was 4% (inactive).

As to `COc1cc(-c2nnc(SCC(=O)c3cc(C)n(CC4CCCO4)c3C)o2)cc(OC)c1OC` (stereo not drawn), the inhibition is 0% (inactive).

As for `COc1cccc2cc(C(=O)n3ccc(C)n3)c(=O)oc12`, the inhibition is 1% (inactive).

For `Cc1cc(C(=O)NCc2cccnc2)no1`, the inhibition was 0% (inactive).

On to `CS(=O)(=O)N(CC(=O)NCCSCc1cccc(Cl)c1)c1ccc2c(c1)OCO2`, for which the inhibition was 1% (inactive).

With `COC(=O)c1cccc(NC(=O)NC2CCCN2S(=O)(=O)c2ccc(Cl)cc2)c1` (stereo not drawn), the inhibition was 16% (inactive).

As for `CCc1c(C)c2c(C)nn(-c3ccccc3)c2[nH]c1=O`, the inhibition was 0% (inactive).

With `CCOc1ccccc1NC(=O)CSc1c(C)n[nH]c1C`, the inhibition was 5% (inactive).

Turning to `CCOc1ccccc1C(=O)NCCCn1ccnc1`, the inhibition was 14% (inactive).

Regarding `CCCN1Cc2cccc(C(=O)NCc3cccs3)c2C1=O`, the inhibition was 0% (inactive).

Regarding `Cc1cc(C)n2cc(CSCc3ccco3)nc2n1`, the inhibition was 2% (inactive).

For `N#CC1=C(N)OC2=C(C(=O)CCC2)C1CCc1ccccc1` (stereo not drawn), the inhibition was 1% (inactive).

As for `CCCN1C2CCCC1CC(NC(=O)Nc1cccc(C(C)=O)c1)C2` (stereo not drawn), the inhibition was 1% (inactive).

Turning to `COc1ccc(C(CNC(=O)CN2C(=O)NC3(CC(C)CC(C)(C)C3)C2=O)N2CCOCC2)cc1` (stereo not drawn), the inhibition was 4% (inactive).

For `Cn1c2ccccc2c2ncn(CCCN3CCOCC3)c(=O)c21`, the inhibition is 0% (inactive).

On to `CCN(CC)CCNC(=O)C1CCN(S(=O)(=O)N2CCCCC2)CC1`, for which the inhibition was 0% (inactive).
